Experimental data published in PubChem BioAssay (NCATS).
Several values for one entry are separate records, joined by “and”; a condition that tells them apart may be missing. Identical values can stand only once. Results filed as inconclusive are left out. Activity calls are given as the source filed them. Unless noted, calls come from the whole dose curve; as a rule, active = well fitted inhibition curve with a large enough effect; inconclusive = small, poorly fitted or top-dose-only effect; inactive = flat fitted curve, though single readings scatter.

Test system: PC15
Test: qHTS profiling for inhibitors of Plasmodium falciparum proliferation (AID 504749);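 note: 0% = DMSO vehicle and full inhibition = artemisinin control; nearly all actives have a fitted effect of over 60% in size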
Settings: P. falciparum in erythrocytes, SYBR Green DNA, 72 h; series mostly up to 28.7 µM; activity, negative = inhibition: at the top concentration
Summary of the method: (§1)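 Quantitative HTS: compounds pinned into medium, infected erythrocytes added (0.3% parasitemia, 2.5% hematocrit), 72 h culture at 37 C under 5% CO2. Saponin/Triton lysis with SYBR Green I, overnight RT, then fluorescence read.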

| SMILES | Potency | activity, negative = inhibition |
| --- | --- | --- |
| C[N+]1([O-])[C@@H]2CC(OC(=O)[C@@H](CO)c3ccccc3)C[C@@H]1[C@H]1O[C@H]12 (some centres not stated) | inactive |  |
| C[C@]12CC[C@H](O)CC1=CCC1C2CC[C@]2(C)C(=O)CC[C@@H]12 (some centres not stated) |  | 3.11% (inactive) |
| ClC1=C(Cl)C2(Cl)C3C4CC(C5OC45)C3C1(Cl)C2(Cl)Cl (configuration not stated) |  | -0.496% (inactive) |
| CCNC[C@H](O)c1cccc(O)c1 |  | 11.9% [at 12.8 µM] (inactive) |

Test system: PC26
Test: as above
Settings: P. falciparum in erythrocytes, SYBR Green DNA, 72 h; series mostly up to 28.7 µM; activity, negative = inhibition: at the top concentration
Summary of the method: as §1

| SMILES | activity, negative = inhibition |
| --- | --- |
| C[N+]1([O-])[C@@H]2CC(OC(=O)[C@@H](CO)c3ccccc3)C[C@@H]1[C@H]1O[C@H]12 (some centres not stated) | 0.363% (inactive) |
| ClC1=C(Cl)C2(Cl)C3C4CC(C5OC45)C3C1(Cl)C2(Cl)Cl (configuration not stated) | -0.0392% (inactive) |
| CCNC[C@H](O)c1cccc(O)c1 | -3.78% [at 12.8 µM] (inactive) |

Test system: PC49
Test: as above
Settings: P. falciparum in erythrocytes, SYBR Green DNA, 72 h; series mostly up to 28.7 µM; activity, negative = inhibition: at the top concentration
Summary of the method: as §1

| SMILES | Potency | activity, negative = inhibition |
| --- | --- | --- |
| C[N+]1([O-])[C@@H]2CC(OC(=O)[C@@H](CO)c3ccccc3)C[C@@H]1[C@H]1O[C@H]12 (some centres not stated) | inactive |  |
| C[C@]12CC[C@H](O)CC1=CCC1C2CC[C@]2(C)C(=O)CC[C@@H]12 (some centres not stated) |  | 19.9% (inactive) |
| ClC1=C(Cl)C2(Cl)C3C4CC(C5OC45)C3C1(Cl)C2(Cl)Cl (configuration not stated) |  | 3.09% (inactive) |
| CCNC[C@H](O)c1cccc(O)c1 |  | 5.98% [at 12.8 µM] (inactive) |

Test system: SC27B
Test: as above
Settings: P. falciparum in erythrocytes, SYBR Green DNA, 72 h; series mostly up to 28.7 µM; activity, negative = inhibition: at the top concentration
Summary of the method: as §1

| SMILES | Potency | activity, negative = inhibition |
| --- | --- | --- |
| C[N+]1([O-])[C@@H]2CC(OC(=O)[C@@H](CO)c3ccccc3)C[C@@H]1[C@H]1O[C@H]12 (some centres not stated) | inactive |  |
| C[C@]12CC[C@H](O)CC1=CCC1C2CC[C@]2(C)C(=O)CC[C@@H]12 (some centres not stated) |  | 1.49% (inactive) |
| ClC1=C(Cl)C2(Cl)C3C4CC(C5OC45)C3C1(Cl)C2(Cl)Cl (configuration not stated) |  | -19.7% (inactive) |
| CCNC[C@H](O)c1cccc(O)c1 |  | 2.12% [at 12.8 µM] (inactive) |

Test system: TAB109
Test: as above
Settings: P. falciparum in erythrocytes, SYBR Green DNA, 72 h; series mostly up to 12.8 µM; activity, negative = inhibition: at the top concentration
Summary of the method: as §1

| SMILES | Potency | activity, negative = inhibition |
| --- | --- | --- |
| C[N+]1([O-])[C@@H]2CC(OC(=O)[C@@H](CO)c3ccccc3)C[C@@H]1[C@H]1O[C@H]12 (some centres not stated) | inactive |  |
| C[C@]12CC[C@H](O)CC1=CCC1C2CC[C@]2(C)C(=O)CC[C@@H]12 (some centres not stated) |  | 2.82% [at 28.7 µM] (inactive) |
| ClC1=C(Cl)C2(Cl)C3C4CC(C5OC45)C3C1(Cl)C2(Cl)Cl (configuration not stated) |  | -11.2% [at 28.7 µM] (inactive) |
| CCNC[C@H](O)c1cccc(O)c1 |  | 4.66% (inactive) |

Test system: TAB113
Test: as above
Settings: P. falciparum in erythrocytes, SYBR Green DNA, 72 h; series mostly up to 28.7 µM; activity, negative = inhibition: at the top concentration
Summary of the method: as §1

| SMILES | Potency | activity, negative = inhibition |
| --- | --- | --- |
| C[N+]1([O-])[C@@H]2CC(OC(=O)[C@@H](CO)c3ccccc3)C[C@@H]1[C@H]1O[C@H]12 (some centres not stated) | inactive |  |
| C[C@]12CC[C@H](O)CC1=CCC1C2CC[C@]2(C)C(=O)CC[C@@H]12 (some centres not stated) |  | 8.77% (inactive) |
| CCNC[C@H](O)c1cccc(O)c1 |  | 3.1% [at 12.8 µM] (inactive) |

Test system: TAB165
Test: as above
Settings: P. falciparum in erythrocytes, SYBR Green DNA, 72 h; series mostly up to 28.7 µM; activity, negative = inhibition: at the top concentration
Summary of the method: as §1

| SMILES | Potency | activity, negative = inhibition |
| --- | --- | --- |
| C[N+]1([O-])[C@@H]2CC(OC(=O)[C@@H](CO)c3ccccc3)C[C@@H]1[C@H]1O[C@H]12 (some centres not stated) | inactive |  |
| C[C@]12CC[C@H](O)CC1=CCC1C2CC[C@]2(C)C(=O)CC[C@@H]12 (some centres not stated) |  | -4% (inactive) |
| ClC1=C(Cl)C2(Cl)C3C4CC(C5OC45)C3C1(Cl)C2(Cl)Cl (configuration not stated) |  | -23.9% (inactive) |
| CCNC[C@H](O)c1cccc(O)c1 |  | 6.39% [at 12.8 µM] (inactive) |

Test system: W2
Test: as above
Settings: P. falciparum in erythrocytes, SYBR Green DNA, 72 h; series mostly up to 12.8 µM; activity, negative = inhibition: at the top concentration
Summary of the method: as §1

| SMILES | Potency | activity, negative = inhibition |
| --- | --- | --- |
| C[N+]1([O-])[C@@H]2CC(OC(=O)[C@@H](CO)c3ccccc3)C[C@@H]1[C@H]1O[C@H]12 (some centres not stated) | inactive |  |
| C[C@]12CC[C@H](O)CC1=CCC1C2CC[C@]2(C)C(=O)CC[C@@H]12 (some centres not stated) |  | 1.79% [at 28.7 µM] (inactive) |
| CCNC[C@H](O)c1cccc(O)c1 |  | 9.36% (inactive) |

Molecular target: Nuclear receptor subfamily 1 group I member 2 (Rattus norvegicus) (UniProt Q9R1A7)
Sequence (Q9R1A7 whole entry, looked up): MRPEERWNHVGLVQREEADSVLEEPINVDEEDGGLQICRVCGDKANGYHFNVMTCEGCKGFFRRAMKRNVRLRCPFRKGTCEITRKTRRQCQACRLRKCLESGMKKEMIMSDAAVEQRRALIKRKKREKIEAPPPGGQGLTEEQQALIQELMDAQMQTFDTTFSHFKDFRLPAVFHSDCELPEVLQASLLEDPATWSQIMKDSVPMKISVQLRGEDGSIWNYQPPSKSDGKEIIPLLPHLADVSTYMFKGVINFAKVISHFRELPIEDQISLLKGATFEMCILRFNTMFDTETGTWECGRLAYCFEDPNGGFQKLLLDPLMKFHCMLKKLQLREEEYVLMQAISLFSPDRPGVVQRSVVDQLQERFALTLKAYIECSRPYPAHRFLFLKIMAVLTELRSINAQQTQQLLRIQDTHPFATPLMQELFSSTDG
Test: qHTS assay for small molecule activators of the rat pregnane X receptor (rPXR) signaling pathway (AID 651751; call rule not given here; note: 0% is about no effect)
Settings: rPXR reporter cells, luciferase (One-Glo), 24 h

| SMILES | max response |
| --- | --- |
| O=C(O)COc1ccc(Cl)cc1Cl | -0.13% (inactive) [middle of 4 runs] |
| ClC1=C(Cl)C2(Cl)C3C4C=CC(C4)C3C1(Cl)C2(Cl)Cl (configuration not stated) | 5.53% (inactive) |
| c1ccc(N=Nc2ccccc2)cc1 | -2.25% (inactive) and 1.3% (inactive) |
| CCOCN(C(=O)CCl)c1c(C)cccc1CC | -4.5% (inactive) and -5.56% (inactive) |
| C=CCc1ccc(OC)cc1 | 0.607% (inactive) |
| ClC1=C(Cl)C2(Cl)C3C(Cl)C=CC3C1(Cl)C2(Cl)Cl (configuration not stated) | -2.14% (inactive) |
| ClC(Cl)=C(c1ccc(Cl)cc1)c1ccc(Cl)cc1 | 1.57% (inactive) and 5.61% (inactive) and 0.401% (inactive) |
| CCc1cccc(CC)c1N(COC)C(=O)CCl | -3.94% (inactive) and -1.3% (inactive) |
| C/C=C/c1ccc2c(c1)OCO2 | 0.551% (inactive) |
| C=CCc1ccc2c(c1)OCO2 | 3.14% (inactive) |
| COP(=S)(OC)Oc1ccc([N+](=O)[O-])cc1 | 8.93% (inactive) and 0.334% (inactive) |

Test system: not listed separately
Test: qHTS assay for small molecule activators of the human pregnane X receptor (PXR) signaling pathway (AID 720659; call rule not given here; note: 0% is about no effect)
Settings: DPX-2 HepG2 CYP3A4-luciferase, 24 h; series mostly up to 92.3 µM; activation: at the top concentration

| SMILES | outcome | activation |
| --- | --- | --- |
| O=C(O)COc1ccc(Cl)cc1Cl | inactive |  |
| c1ccc(N=Nc2ccccc2)cc1 | inactive |  |
| C=CCc1ccc(OC)cc1 |  | -7.92% (inactive) |
| ClC1=C(Cl)C2(Cl)C3C(Cl)C=CC3C1(Cl)C2(Cl)Cl (configuration not stated) |  | -6.6% (inactive) |
| C/C=C/c1ccc2c(c1)OCO2 |  | 19.2% (inactive) |
| C=CCc1ccc2c(c1)OCO2 |  | 7.38% (inactive) |
| COP(=S)(OC)Oc1ccc([N+](=O)[O-])cc1 | inactive |  |
